Shown are actives, neighbours in structure and some others; about 12% of the full set was active somewhere.
Sfp inh: qHTS Assay for Inhibitors of Bacillus subtilis Sfp phosphopantetheinyl transferase (PPTase). AID 1490, 2009. Potency, µM, for the others: largest response in the series, negative = inhibition, usual class: inhibitors. actives 3.5% (n = 310,000). 4'-phosphopantetheinyl transferase ffp (Bacillus subtilis), Q9F4F7. Biochemical Sfp PPTase activity, qHTS;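 note: the enzyme is Sfp with the accession as filed and its product quenches rhodamine fluorescence; 0% = enzyme reaction without inhibitor and -100% = no enzyme wells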
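Buffer: 50 mM Hepes-Na pH 7.6, 10 mM MgCl2, 0.01% Nonidet P-40, 0.01% BSA. Enzyme 15 nM, pre-exposed to compound 15 min; substrates then added and fluorescence change tracked over 30 min.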
HP1b chromo inh: HTS for Inhibitors of HP1-beta Chromodomain Interactions with Methylated Histone Tails. Potency, µM (doses to about 114 µM), without a hit: at the highest dose activity change, negative = inhibition, actives largely listed as inhibitors. actives 0.56% (n = 390,000). Chromobox protein homolog 1 (Homo sapiens), P83916. AID 540317, 2011. AlphaScreen HP1-beta / biotin-H3K9me3 peptide binding; note: nearly all actives have a fitted effect of over 70% in size
Target sequence (P83916 whole entry, looked up): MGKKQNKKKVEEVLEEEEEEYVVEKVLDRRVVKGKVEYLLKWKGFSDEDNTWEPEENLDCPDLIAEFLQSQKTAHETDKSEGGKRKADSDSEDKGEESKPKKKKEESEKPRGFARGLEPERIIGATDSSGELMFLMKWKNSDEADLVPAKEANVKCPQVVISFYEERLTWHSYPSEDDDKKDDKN
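HP1-beta protein (50 nM final) preincubated 30 min at room temperature with biotinylated H3(1-18)K9me3 peptide (50 nM) in PBS pH 7.4, 0.01% Tween-20, then compound added for 30 min. AlphaScreen streptavidin donor/nickel chelate acceptor beads (10 ug/mL final), 30 min dark, luminescence read.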
BAZ2B block: qHTS Assay for Inhibitors of BAZ2B | Potency, µM (highest dose often 114 µM), without a hit: at the highest dose activity change, negative = inhibition, most hits filed as inhibitors | AlphaScreen BAZ2B-H3K14Ac peptide displacement | actives 4.4% (n = 360,000) | Bromodomain adjacent to zinc finger domain protein 2B (Homo sapiens), Q9UIF8; note: % is set by controls: 0 for no effect and ±100 for the full control effect; nearly all actives have a fitted effect of over 60% in size
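Compounds, titrated to a top concentration of 110 uM, were incubated 30 min at room temperature with preformed BAZ2B/acetyl-K14 H3 peptide complex (50 nM each). Proximity signal was measured by AlphaScreen after 20 min with beads.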
L3MBTL1 block: qHTS Assay for the Inhibitors of L3MBTL1; Lethal(3)malignant brain tumor-like protein 1 (Homo sapiens), Q9Y468; AlphaScreen L3MBTL1–H3K9me1 peptide binding; Potency, µM (doses to about 57.1 µM), for inactives: at the highest dose activity, negative = inhibition, most hits filed as inhibitors; actives 0.66% (n = 230,000); note: % is set by controls: 0 for no effect and ±100 for the full control effect; nearly all actives have a fitted effect of over 60% in size
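L3MBTL1 (50 nM) pre-complexed 30 min with biotinylated H3(1-15)K9me1 peptide (75 nM), then compounds added for 30 min at room temperature; AlphaScreen streptavidin donor/nickel chelate acceptor beads (10 ug/mL final) read after 30 min dark incubation.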
JMJD2A Tudor inh: qHTS Assay for Inhibitors of JMJD2A-Tudor Domain. Lysine-specific demethylase 4A (Homo sapiens), O75164. AlphaScreen JMJD2A-Tudor / H3K4me3 peptide binding. Potency, µM (doses to about 114 µM), inactives show at the highest dose activity change, negative = inhibition, hits mostly inhibitors. actives 4.4% (n = 390,000); note: % is set by controls: 0 for no effect and ±100 for the full control effect; nearly all actives have a fitted effect of over 50% in size
G9a block: qHTS Assay for Inhibitors of Histone Lysine Methyltransferase G9a | G9a H3K9 monomethylation, AlphaScreen, 2 h | actives 8.8% (n = 350,000) | Histone-lysine N-methyltransferase EHMT2 (Homo sapiens), Q96KQ7 | Potency, µM (top dose mostly 102 µM), inactives show top-dose activity, negative = inhibition, hits mostly inhibitors; note: % is set by controls: 0 for no effect and ±100 for the full control effect; nearly all actives have a fitted effect of over 75% in size
Target sequence (Q96KQ7 913-1193 limits assumed): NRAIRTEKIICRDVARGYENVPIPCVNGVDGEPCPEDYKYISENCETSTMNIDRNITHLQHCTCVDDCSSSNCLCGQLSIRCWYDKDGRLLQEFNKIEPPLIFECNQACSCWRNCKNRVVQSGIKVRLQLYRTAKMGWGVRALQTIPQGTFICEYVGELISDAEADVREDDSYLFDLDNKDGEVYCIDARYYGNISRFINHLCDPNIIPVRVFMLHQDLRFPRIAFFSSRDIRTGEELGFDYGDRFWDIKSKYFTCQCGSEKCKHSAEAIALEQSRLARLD
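Compounds were preincubated with 20 nM G9a for 15 min, after which biotinylated H3K9 peptide (500 nM) and SAM (20 uM) started a 2 h room-temperature reaction. Monomethylated product was quantified by antibody-based AlphaScreen chemiluminescence.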
The depositor's hits bear a star; ? = inconclusive; / = no result given; ! = not active in a repeat; [ ] = another dose, or the depositor's remark. Calls come from the whole dose curve; as a rule, active = well fitted curve in the direction sought with a large enough effect; inconclusive = small, poorly fitted or top-dose-only effect, or another doubt; inactive = no such curve, though single readings can be large; an effect the other way counts as inactive or inconclusive. Potency is the fitted concentration of half-maximal effect.

SMILES | Sfp inh | HP1b chromo inh | BAZ2B block | L3MBTL1 block | JMJD2A Tudor inh | G9a block
S=c1nc(Cc2ccccc2)[nH]c2ccccc12 | 29% | 43% | -2% | / | -3% | 19%
O=C1/C(=C/c2ccc(O)c(O)c2)SC(=S)N1Nc1ccccc1 | -8% | 7.1µM* | 3.5µM* | / | 10µM* | 10µM*
COc1ccc(C(=O)N2CCC[C@@]3(CCN(c4ncccn4)C3)C2)cc1 | 20% | / | / | / | / | -2%[12.7 µM]
O=C(CN1CCN(c2ccccc2O)CC1)Nc1ccnn1C1CCCC1 | / | 11% | -5% | -1% | ? | -2%[2.33 µM]
COc1ccc(C(=O)OCC(=O)NC23CC4CC(CC(C4)C2)C3)c(OC)c1OC | / | 20% | -6% | 4% | -1% | 10%[59 µM]
OCCOCCN1CCN(Cc2cccc(Oc3ccccc3)c2)CC1 | -6% | / | / | / | / | /
N=C1S/C(=C\c2ccco2)C(=O)N1c1ccc2c(c1)OCO2 | ? | -39% | 56µM* | ? | ? | 45µM*
COc1ccc(C(=O)NCCc2ccc(Cl)cc2)cc1S(=O)(=O)N1CCCCC1C (stereo unspecified) | / | 15% | 1% | -8% | -21% | -20%[59 µM]
CCOc1ccc(CN2C(=O)c3ccccc3Sc3ccc(C(=O)NCCCN4CCOCC4)cc32)cc1 | -27% | -4% | 79µM* | / | -33% | -37%[59 µM]
Cc1cccc(OCC(O)CN2CC3(C)CC2CC(C)(C)C3)c1 (stereo unspecified) | -9% | -34% | ? | ? | 18µM* | 28µM*
Fc1ccc(N2CCN(C3=Nc4cccc5cccc3c45)CC2)cc1 | 7% | ? | 35µM* | ? | 25µM* | 40µM*
CN(C)c1cccc(C(=O)Nc2ccc(-c3nc4ccccc4s3)cc2)c1 | / | 38% | 0% | / | -29% | 1%[59 µM]
CCOC(=O)CN(Cc1ccccc1)C(C(=O)NC1CCCCC1)c1ccccc1 (stereo unspecified) | / | 31% | 11% | / | 0% | 9%[59 µM]
O=C(O)[C@@H]1C[C@H](C(=O)O)N1 | -25% | 17% | / | / | 4% | 12µM*!
CCn1c(=O)n(CC)c2cc(NC(=O)CSc3ccc([N+](=O)[O-])cn3)ccc21 | 6% | 19% | -20% | / | 0% | -5%
C=CCC(O)(/C=C/c1ccccc1)c1ccccc1 (stereo unspecified) | -19% | / | / | / | / | /
COc1ccc(Br)cc1C1NC(c2ccc3c(c2)OCO3)=CC(c2ccccc2O)N1 (stereo unspecified) | / | 8%[57 µM] | / | / | -24%[57.1 µM] | /
Cc1cccc(N2CCN(C(=S)c3ccc([N+](=O)[O-])cc3)CC2)c1 | 25µM* | 32µM* | 11µM* | ? | 40µM* | 4µM*
CCCN1CNc2c(c(=O)[nH]c(=S)n2CCc2ccc(C)cc2C)C1 | / | 33% | / | / | -14% | /
CCOC(=O)c1ccc(S(=O)(=O)N2CCN(C(=O)c3ccccn3)CC2)cc1 | / | 22% | / | 3% | -5% | /
O=C(NCCc1ccccc1)C1CCCN(c2cnccn2)C1 (stereo unspecified) | 7% | ? | -7% | / | 28µM* | /
C[C@H]1Cc2c(COc3ccccc3)nc3c(c2CO1)CN(C(=O)C1CC1)CC3 | 19% | / | / | / | / | /
O=C(CSc1nnc(-c2cccnc2)n1Cc1ccco1)NCc1ccc2c(c1)OCO2 | -4% | 41% | 4% | -9% | -15% | ?
O=C(OCc1cc(=O)n2nc(C3CC3)sc2n1)c1cccc(NC(=O)c2ccccc2Cl)c1 | / | 4% | -6% | / | -13% | 10%[59 µM]
Cc1cc(-c2csc(NC(=O)C3=COCCO3)n2)c(C)n1C | / | -10% | -3% | -15% | -22% | 50µM*
SMILES | Sfp inh | HP1b chromo inh | BAZ2B block | L3MBTL1 block | JMJD2A Tudor inh | G9a block
O=C(CCCSc1nnc(-c2cccs2)n1CC1CCCO1)c1ccccc1 (stereo unspecified) | -13% | 34% | -5% | / | 79µM* | -45%[2.33 µM]
O=C(NNC(=O)c1ccco1)c1csc(N2CCOCC2)n1 | / | 37% | ? | 1% | -1% | 7.1µM*
COc1ccc(CC(=O)N/N=C(/C)CC(=O)N(C)c2ccccc2)cc1 | 14% | 6% | -15% | / | -8% | 44%
O=C(O)Cc1sc(NC2CCCCC2)nc1-c1ccc(Cl)cc1 | -14% | -1% | ? | / | -26% | 40µM*
CC(=O)N1CCc2cc(S(=O)(=O)NC(Cc3ccccc3)C(=O)Nc3cccc(C)c3)ccc21 (stereo unspecified) | / | 21% | / | / | -19% | ?
CC(C)C(c1nnnn1Cc1ccco1)N1CCN(C2CCCC2)CC1 (stereo unspecified) | 9% | 39% | -4% | 5% | 5% | -12%[59 µM]
ON=Cc1cccn1-c1ccccc1 | 8% | -10% | 50µM* | -5% | -33% | -36%[59 µM]
Cn1cccc1/C=C1/SC(=S)N(CC(=O)O)C1=O | -8% | 9% | -33% | / | -24% | 50µM*
O=C(NC(Cc1ccccc1)c1nc2ccccc2[nH]1)C1CC(=O)N(c2ccc3c(c2)OCCO3)C1 (stereo unspecified) | ? | 35% | ? | -22% | ? | 13µM*
CCc1ccccc1NC(=O)C(CC)Sc1nc2cc3c(cc2c(=O)n1Cc1ccco1)OCO3 (stereo unspecified) | 24% | 7% | 5% | 6% | -19% | -4%[12.7 µM]
CC1Cc2ccccc2N1Cc1cccc([N+](=O)[O-])c1 (stereo unspecified) | -9% | 32µM* | 13µM* | / | 35µM* | 14µM*
CC(C(=O)NC1CCCC1)N(C(=O)c1ccc(-c2ccccc2)[nH]1)c1ccccc1F (stereo unspecified) | 2% | -33% | ? | -26% | 22µM* | -1%[59 µM]
COc1ccc(S(=O)(=O)N2CCCCC2)cc1NC(=O)c1ccc([N+](=O)[O-])o1 | 15% | 33% | -6% | -7% | -5% | 1%
CCN(CC)c1ccc(NC(=O)COC(=O)/C=C/c2nc3ccccc3s2)cc1 | -10% | -6% | -26% | -8% | ? | 6.3µM*
CCCCN(C(=O)c1oc2ccc(OCC)cc2c1C)c1c(N)n(CC(C)C)c(=O)[nH]c1=O | / | 17% | 3% | 0% | -17% | 6%[2.33 µM]

Bioassay records (PubChem)
